The record followed here is PubChem BioAssay.

Where “and” joins values, the source holds several entries; their conditions need not be identical. Identical values can stand only once. Calls of active or inactive are those of the source.

Experiment [1] in a line: small molecules captured by biotinylated probe aFSTL3 – biochemical, small-molecule microarray, fluorescence 635/667, stem cell growth factor project, primary screen (AID 1064).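 Also: measures binding of the biotinylated anti-FSTL3 antibody to printed compounds.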 The note with it: higher = more signal.
A short description of experiment [2]: binders from COS7 lysate, DM2A8 probe, primary screen, torsin A project, cell lysate, small-molecule microarray, fluorescence 635/667 (AID 1065). The settings on record: higher = more signal, COS7 lysate expressing mutant human TOR1A.
Experiment [3] in a line: small molecules captured by biotinylated probe aFGF2 – biochemical, small-molecule microarray, fluorescence 635/667, stem cell growth factor project, primary screen (AID 1067).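 Also: measures binding of biotinylated aFGF2 protein to printed compounds on slides; z-score merges feature fluorescence and signal-to-noise across triplicate slides.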 The settings on record: higher = more signal.
The nature of experiment [4]: small molecules captured by biotinylated probe aFGF10 – biochemical, small-molecule microarray, fluorescence 635/667, stem cell growth factor project, primary screen (AID 1071).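 Also: score merges 667 nm spot intensity and signal to noise from triplicate slides.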 The settings on record: higher = more signal.
Experiment [5] deals with Neurogenic locus notch homolog protein 2 (Homo sapiens) (UniProt Q04721). Put plainly: small molecules binding Notch2 protein – biochemical, small-molecule microarray, 635 nm fluorescence, stem cell growth factors, primary screen (AID 1073). The note with it: higher = more signal.
Neurogenic locus notch homolog protein 2 (Homo sapiens), sequence (Q04721 whole entry, looked up, canonical isoform): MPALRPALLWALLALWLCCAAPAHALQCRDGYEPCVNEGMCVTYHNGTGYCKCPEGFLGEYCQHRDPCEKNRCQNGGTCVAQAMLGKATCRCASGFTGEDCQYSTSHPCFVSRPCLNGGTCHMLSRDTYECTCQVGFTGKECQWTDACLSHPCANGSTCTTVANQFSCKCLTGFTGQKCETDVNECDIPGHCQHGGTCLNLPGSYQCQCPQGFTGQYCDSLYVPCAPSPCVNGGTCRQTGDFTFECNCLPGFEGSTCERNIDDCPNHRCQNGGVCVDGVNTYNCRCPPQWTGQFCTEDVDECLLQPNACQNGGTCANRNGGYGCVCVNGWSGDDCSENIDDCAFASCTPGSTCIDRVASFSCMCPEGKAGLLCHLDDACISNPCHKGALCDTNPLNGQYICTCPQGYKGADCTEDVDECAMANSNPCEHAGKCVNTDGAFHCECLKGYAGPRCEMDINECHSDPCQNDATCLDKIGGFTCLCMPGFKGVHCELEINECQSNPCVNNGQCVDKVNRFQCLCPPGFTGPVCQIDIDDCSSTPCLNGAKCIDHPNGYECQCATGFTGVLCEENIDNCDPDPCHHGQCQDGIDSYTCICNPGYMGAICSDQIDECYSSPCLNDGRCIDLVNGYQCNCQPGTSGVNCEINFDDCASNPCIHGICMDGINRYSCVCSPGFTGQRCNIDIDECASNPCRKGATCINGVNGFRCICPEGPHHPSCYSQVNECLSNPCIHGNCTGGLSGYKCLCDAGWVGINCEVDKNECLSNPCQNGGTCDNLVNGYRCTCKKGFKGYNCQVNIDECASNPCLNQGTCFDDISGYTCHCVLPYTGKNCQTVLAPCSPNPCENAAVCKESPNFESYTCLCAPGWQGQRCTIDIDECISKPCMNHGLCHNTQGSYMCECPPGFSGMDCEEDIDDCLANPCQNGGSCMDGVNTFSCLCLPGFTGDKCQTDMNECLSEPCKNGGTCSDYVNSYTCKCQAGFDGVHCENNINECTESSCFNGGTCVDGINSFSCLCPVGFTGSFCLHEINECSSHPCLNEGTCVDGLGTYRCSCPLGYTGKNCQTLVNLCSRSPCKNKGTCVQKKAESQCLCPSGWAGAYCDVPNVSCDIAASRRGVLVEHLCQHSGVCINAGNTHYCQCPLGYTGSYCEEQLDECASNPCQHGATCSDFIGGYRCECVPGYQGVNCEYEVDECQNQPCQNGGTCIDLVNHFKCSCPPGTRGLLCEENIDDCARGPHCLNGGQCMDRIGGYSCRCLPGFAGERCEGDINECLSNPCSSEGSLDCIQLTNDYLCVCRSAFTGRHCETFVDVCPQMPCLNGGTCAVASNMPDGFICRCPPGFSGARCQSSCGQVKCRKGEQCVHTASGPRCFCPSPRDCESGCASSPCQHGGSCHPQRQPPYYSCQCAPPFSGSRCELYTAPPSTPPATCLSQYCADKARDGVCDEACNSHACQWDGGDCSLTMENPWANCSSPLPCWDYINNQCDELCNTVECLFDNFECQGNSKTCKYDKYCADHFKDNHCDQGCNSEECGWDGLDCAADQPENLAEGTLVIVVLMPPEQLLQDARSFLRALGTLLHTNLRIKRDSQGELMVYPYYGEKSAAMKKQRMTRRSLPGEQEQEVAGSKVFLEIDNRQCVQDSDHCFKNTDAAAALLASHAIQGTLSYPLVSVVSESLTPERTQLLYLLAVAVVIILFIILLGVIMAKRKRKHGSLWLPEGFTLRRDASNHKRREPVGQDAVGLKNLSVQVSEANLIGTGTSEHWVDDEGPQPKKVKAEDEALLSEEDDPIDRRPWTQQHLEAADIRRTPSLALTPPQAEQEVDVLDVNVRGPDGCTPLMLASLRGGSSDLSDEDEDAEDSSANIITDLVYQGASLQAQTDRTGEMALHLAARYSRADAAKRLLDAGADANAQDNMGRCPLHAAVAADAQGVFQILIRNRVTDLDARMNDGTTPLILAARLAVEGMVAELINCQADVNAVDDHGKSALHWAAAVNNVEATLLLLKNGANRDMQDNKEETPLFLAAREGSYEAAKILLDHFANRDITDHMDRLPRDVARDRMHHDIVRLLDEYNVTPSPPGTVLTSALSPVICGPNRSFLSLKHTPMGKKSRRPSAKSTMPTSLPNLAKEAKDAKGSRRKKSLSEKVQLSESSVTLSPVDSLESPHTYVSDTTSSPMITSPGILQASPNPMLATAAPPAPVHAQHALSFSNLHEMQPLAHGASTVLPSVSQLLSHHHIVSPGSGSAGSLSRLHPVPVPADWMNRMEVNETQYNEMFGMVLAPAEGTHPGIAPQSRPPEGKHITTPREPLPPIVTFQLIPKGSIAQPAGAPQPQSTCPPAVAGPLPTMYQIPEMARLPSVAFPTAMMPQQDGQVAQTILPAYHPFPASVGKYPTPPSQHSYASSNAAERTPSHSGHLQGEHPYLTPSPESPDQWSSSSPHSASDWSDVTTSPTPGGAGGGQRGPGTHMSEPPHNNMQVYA
The target in experiment [6] is Pro-neuregulin-1, membrane-bound isoform (Homo sapiens) (UniProt Q02297). As to the kind of experiment: small molecules binding neuregulin-1 protein – biochemical, small-molecule microarray, fluorescence 635/667, psychiatric disease protein project, primary screen (AID 1075).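 Also: score combines 667 nm spot fluorescence with signal to noise.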 The settings on record: NRG1 binding, 635 nm fluorescence, higher = more signal.
The test system of experiment [7] is Neuregulin-1 EGF-like domain. As to the kind of experiment: small molecules binding NRG1 EGF domain – biochemical, small-molecule microarray, 635 nm fluorescence, primary screen (AID 1081).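 Also: binding of the protein to compounds printed on small-molecule microarray slides.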 The settings on record: higher = more signal.
Experiment [8] is described as follows: FRG1 expression reporter modulators in myotubes – cell-based, C2C12 myotubes, firefly/Renilla luciferase, luminescence, FRG1 inhibition for FSHD, primary screen (AID 1084). The note with it: FRG1 promoter luciferase, higher = more signal, called active from +8 up or from −8 down.
A short description of experiment [9]: small molecules captured by biotinylated probe aFST – biochemical, small-molecule microarray, fluorescence 635/667, stem cell growth factor project, primary screen (AID 1086).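 Also: score merges 667 nm fluorescence with signal-to-noise of each printed compound spot.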 The note with it: higher = more signal.
Experiment [10] in a line: binders of probe aHhip on microarray, primary screen, stem cell growth factor project, biochemical, small-molecule microarray, fluorescence 635/667 (AID 1087).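 Also: score merges spot fluorescence at 667nm with spot signal to noise ratio.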 The settings on record: higher = more signal.
Experiment [11] relates to PRMT1 (protein arginine N-methyltransferase 1). Put plainly: small molecules binding arginine methyltransferase PRMT1 – biochemical, small-molecule microarray, 635 nm fluorescence, primary screen (AID 1088).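 Also: binding of Prmt1 protein to compounds spotted on small-molecule microarray slides.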 The note with it: higher = more signal.
A short description of experiment [12]: growth effects on S. cerevisiae YJM789 – YJM789 clinical isolate, OD600, 24 h, basal, primary screen (AID 1089).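 Also: growth of clinical yeast isolate S. cerevisiae YJM 789 seeded 1000 cells per well; test concentration not given here.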 The note with it: higher = more signal, called active from +8 up or from −8 down.
Experiment [13] can be described thus: S. pombe growth modifiers, basal conditions – strain 972, OD600, 24 h, no modulator, primary screen (AID 1090).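 Also: basal condition with compound alone and no growth modifier present; test concentration not given here.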 The settings on record: S. pombe 972 growth, higher = more signal, called active from +8 up or from −8 down.
Experiment [14] can be described thus: budding yeast growth modifiers under rapamycin – strain BY4716, OD600, 96 h, primary screen (AID 1091). Also: test concentration not given here. The settings on record: S. cerevisiae BY4716 + rapamycin, higher = more signal, called active from +8 up or from −8 down.
Experiment [15] addresses Torsin-1A-interacting protein 2 (Homo sapiens) (UniProt Q8NFQ8). As to the kind of experiment: small molecules binding lysate-expressed LULL1 – cell lysate, human LULL1 lysate, 635/667 nm fluorescence, primary screen (AID 1092).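 Also: probe is lysate of COS7 cells overexpressing human LULL1; score merges per-feature 667 nm fluorescence with signal-to-noise.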 The settings on record: small-molecule microarray, hLULL1 lysate binding, 635 nm fluorescence; higher = more signal.
Experiment [16] is described as follows: optical density change of DRC41 E. coli – strain DRC41, OD650, 24 h, E. coli filamentation project, primary screen (AID 1093).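 Also: MC1000 strain lacking acrAB efflux and sulA so SOS filamentation is blocked; test concentration not given here.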 The settings on record: E. coli DRC41 growth, higher = more signal, called active from +8 up or from −8 down.
Experiment [17] can be described thus: probe aLefty2 binding to arrayed compounds – biochemical, biotinylated probe, 635/667 nm fluorescence, primary screen (AID 1094).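 Also: score merges spot fluorescence near 667 nm with spot signal-to-noise ratio.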 The note with it: small-molecule microarray, higher = more signal.
Experiment [18] deals with Noggin (protein binding on small-molecule microarray). Put plainly: small molecules binding Noggin protein – biochemical, 635/667 nm fluorescence, primary screen (AID 1095).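 Also: score merges 667 nm feature fluorescence with signal to noise over triplicate slides.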 The settings on record: 635 nm fluorescence, higher = more signal.
The target of experiment [19] is Neurogenic locus notch homolog protein 3 (Homo sapiens) (UniProt Q9UM47). Put plainly: small molecules binding NOTCH3 protein – biochemical, 635/667 nm fluorescence, primary screen (AID 1096). The note with it: small-molecule microarray, 635 nm fluorescence, higher = more signal.
Neurogenic locus notch homolog protein 3 (Homo sapiens), sequence (Q9UM47 whole entry, looked up): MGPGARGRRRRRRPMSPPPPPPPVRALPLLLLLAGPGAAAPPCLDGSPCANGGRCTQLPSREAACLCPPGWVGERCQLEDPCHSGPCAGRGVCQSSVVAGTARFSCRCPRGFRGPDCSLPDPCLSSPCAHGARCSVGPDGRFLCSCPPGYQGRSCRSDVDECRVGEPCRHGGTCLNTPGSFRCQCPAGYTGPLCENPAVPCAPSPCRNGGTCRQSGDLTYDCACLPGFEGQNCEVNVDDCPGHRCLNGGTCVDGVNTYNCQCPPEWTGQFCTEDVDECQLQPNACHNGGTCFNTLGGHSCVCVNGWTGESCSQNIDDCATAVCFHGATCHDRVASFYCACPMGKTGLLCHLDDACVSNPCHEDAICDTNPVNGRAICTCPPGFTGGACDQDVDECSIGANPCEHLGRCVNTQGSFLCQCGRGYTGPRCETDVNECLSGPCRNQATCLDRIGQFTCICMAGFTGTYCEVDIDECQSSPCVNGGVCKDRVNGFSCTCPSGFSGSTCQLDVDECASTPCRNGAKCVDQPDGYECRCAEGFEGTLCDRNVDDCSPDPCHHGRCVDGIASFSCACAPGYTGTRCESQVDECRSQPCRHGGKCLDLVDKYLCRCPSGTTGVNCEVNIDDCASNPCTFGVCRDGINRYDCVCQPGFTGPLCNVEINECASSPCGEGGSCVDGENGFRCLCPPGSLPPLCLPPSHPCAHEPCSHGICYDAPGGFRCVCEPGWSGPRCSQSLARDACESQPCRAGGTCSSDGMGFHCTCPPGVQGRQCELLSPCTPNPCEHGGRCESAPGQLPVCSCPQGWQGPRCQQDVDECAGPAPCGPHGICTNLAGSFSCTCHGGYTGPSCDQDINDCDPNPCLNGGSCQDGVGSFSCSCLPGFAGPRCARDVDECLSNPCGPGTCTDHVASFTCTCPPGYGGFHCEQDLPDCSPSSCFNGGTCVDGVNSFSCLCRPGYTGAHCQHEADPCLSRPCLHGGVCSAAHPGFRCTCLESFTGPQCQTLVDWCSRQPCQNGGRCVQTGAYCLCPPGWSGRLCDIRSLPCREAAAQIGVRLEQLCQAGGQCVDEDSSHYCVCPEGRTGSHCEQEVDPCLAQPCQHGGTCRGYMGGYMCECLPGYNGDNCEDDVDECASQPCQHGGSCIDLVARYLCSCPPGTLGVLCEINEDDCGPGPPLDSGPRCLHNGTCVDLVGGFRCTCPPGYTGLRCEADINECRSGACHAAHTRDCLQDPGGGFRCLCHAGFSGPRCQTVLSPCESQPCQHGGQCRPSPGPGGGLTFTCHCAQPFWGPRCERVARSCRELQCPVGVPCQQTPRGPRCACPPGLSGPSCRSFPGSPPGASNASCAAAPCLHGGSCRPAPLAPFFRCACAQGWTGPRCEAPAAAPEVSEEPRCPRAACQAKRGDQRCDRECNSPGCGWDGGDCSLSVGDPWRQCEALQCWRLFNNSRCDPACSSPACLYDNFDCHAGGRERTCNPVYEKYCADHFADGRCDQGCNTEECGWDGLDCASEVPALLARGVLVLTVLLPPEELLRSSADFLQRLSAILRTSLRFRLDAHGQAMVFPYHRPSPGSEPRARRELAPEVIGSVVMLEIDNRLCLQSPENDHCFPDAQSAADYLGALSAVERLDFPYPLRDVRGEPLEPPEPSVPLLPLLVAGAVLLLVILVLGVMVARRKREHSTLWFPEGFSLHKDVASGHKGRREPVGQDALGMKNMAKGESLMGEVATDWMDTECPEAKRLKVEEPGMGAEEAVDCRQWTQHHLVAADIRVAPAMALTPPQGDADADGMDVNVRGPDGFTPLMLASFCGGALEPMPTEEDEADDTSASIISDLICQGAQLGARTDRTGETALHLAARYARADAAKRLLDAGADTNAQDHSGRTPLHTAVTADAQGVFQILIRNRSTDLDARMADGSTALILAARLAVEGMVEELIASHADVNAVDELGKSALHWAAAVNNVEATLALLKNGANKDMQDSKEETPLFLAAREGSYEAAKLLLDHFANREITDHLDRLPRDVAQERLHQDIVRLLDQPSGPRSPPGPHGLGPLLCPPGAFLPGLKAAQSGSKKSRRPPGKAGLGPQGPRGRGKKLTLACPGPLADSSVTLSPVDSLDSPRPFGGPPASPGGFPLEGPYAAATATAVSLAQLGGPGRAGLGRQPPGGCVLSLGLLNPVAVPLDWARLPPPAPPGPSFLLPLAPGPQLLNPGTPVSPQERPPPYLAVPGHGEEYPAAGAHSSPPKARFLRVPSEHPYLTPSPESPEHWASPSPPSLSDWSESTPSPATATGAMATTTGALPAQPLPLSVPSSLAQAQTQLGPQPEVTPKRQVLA
The nature of experiment [20]: probe aEGFR binding to arrayed compounds – biochemical, biotinylated probe, 635/667 nm fluorescence, primary screen (AID 1097).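 Also: probe is a biotinylated anti-EGFR antibody binding compounds printed on slides; score combines fluorescence near 667 nm and signal to noise of each spot.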 The settings on record: small-molecule microarray, higher = more signal.

As to `COC(=O)C1=C(C)N(Cc2ccccc2)C2=C(C(C)=O)[C@H](c3ccccc3)[C@@](O)(C(=O)OC)C(=O)N2[C@@H]1c1ccccc1`, the composite z-score in [1] is -0.449 and -0.481; in experiment [2] it was 0.468 and -0.61; in experiment [3], -0.129 and -0.139; in experiment [4], 0.778 and -0.338; in [5], 0.691 and 0.083; in [6] it was 0.595 and -0.445. Besides, the composite z-score is 1.18 and -1.44 in experiment [7]; 0.277 and -0.201 in experiment [9]; 0.0515 and -0.281 in [10]; 1.09 and -0.374 in experiment [11]; 0.72 and -0.756 in experiment [15]; -0.0873 and -0.254 in experiment [17]. For the same compound, the composite z-score in experiment [18] was 0.409 and 0.203; in [19] it was 1.13 and -0.352; in experiment [20], 0.0729 and -0.118. The z-score in experiment [8] is -2.61 (inactive) and -1.77 (inactive); in experiment [12], 0.0482 (inactive) and -3.34 (inactive); in experiment [13], -4.6 (inactive) and -4.09 (inactive); in [14] it was -0.873 (inactive) and -2.14 (inactive); in experiment [16], -0.0134 (inactive) and -0.274 (inactive).

With `CC(C)[Si]1(C(C)C)OCc2cc(C3CC3)nc(CCc3ccccc3)c21`, the composite z-score in experiment [1] is -0.141 and -0.208; in [2], -0.305 and 0.114; in experiment [3], -0.0412 and -0.16; in [4], -0.124 and 0.172; in experiment [5] it was 0.0069 and 0.589; in experiment [6] it was -0.352 and -0.0692. In addition, the composite z-score in [7] is -1.21 and -0.253; in experiment [9] it was 0.0391 and 0.169; in [10], -0.0237 and -0.118; in experiment [11], -0.834 and 0.139; in experiment [15], -0.597 and 0.259; in experiment [17] it was -0.22 and -0.0956. Moreover, the composite z-score in experiment [18] was -0.27 and 0.258; in experiment [19], -0.149 and 0.351; in experiment [20] it was -0.109 and -0.0147. In addition, the z-score was -0.218 (inactive) and 0.53 (inactive) in experiment [8]; 0.289 (inactive) and 0.35 (inactive) in experiment [12]; -1.32 (inactive) and 0.134 (inactive) in experiment [13]; 0.725 (inactive) and 0.474 (inactive) in experiment [14]; -0.102 (inactive) and -1.01 (inactive) in experiment [16].

As for `C=CCN(C(=O)C1N(CCCCCCO)C(=O)C2C(C(=O)O)C3C=CC21O3)C(C)(C)C` (stereo not given), the composite z-score in [1] is 0.619 and 0.997; in experiment [2], -1.01 and -1.12; in experiment [3], -0.159 and -0.313; in experiment [4], -1.58 and -1.55; in experiment [5], -1.01 and -1.71; in [6] it was 1.07 and -0.354. Also, the composite z-score in experiment [7] was -0.192 and 0.886; in experiment [9] it was -0.492 and -1.5; in experiment [10] it was -0.169 and 0.0373; in [11], -0.334 and -0.47; in experiment [15] it was -0.773 and 2.17; in [17], -0.231 and -0.0217. Besides, the composite z-score in [18] was -2.53 and -1.64; in experiment [19], -0.763 and -1.42; in experiment [20], -0.253 and -0.375. The z-score in [8] is 3.01 (inactive) and 0.174 (inactive); in [12], -0.686 (inactive) and -0.559 (inactive); in experiment [13], -1.43 (inactive) and -0.867 (inactive); in [14], -0.235 (inactive) and -0.724 (inactive); in experiment [16], 0.137 (inactive) and -0.31 (inactive).

For the compound `COC(=O)[C@@]1(Cc2ccccc2)[C@H]2c3cc(C(=O)N(C)C)n(C[C@H](O)CO)c3C[C@H]2CN1C(=O)c1ccccc1`, the composite z-score in experiment [1] is 0.323 and 0.439; in [2] it was -0.347 and 0.188; in experiment [3], 0.0002 and -0.0065; in [4], 0.122 and 0.158; in experiment [5], 1.15 and 1.53; in [6], 2.1 and 2.01. Also, the composite z-score in experiment [7] is 1.47 and 1.03; in [9], 0.606 and 0.955; in experiment [10], 0.174 and 0.192; in experiment [11], -0.576 and -0.197; in experiment [15] it was 3.69 and 2.3; in [17], -0.052 and 0.0305. Further, the composite z-score in experiment [18] is -0.634 and -0.737; in [19], -0.349 and -0.0109; in experiment [20], -0.228 and 0.0395. The z-score is 1.92 (inactive) and 0.827 (inactive) in experiment [8]; 0.745 (inactive) and 0.53 (inactive) in experiment [12]; -0.421 (inactive) and 0.883 (inactive) in experiment [13]; 0.565 (inactive) and 0.696 (inactive) in experiment [14]; -0.527 (inactive) and -0.856 (inactive) in [16].
